The list is not random: actives were taken first. Their share in the collection is about 2.4%.
Pol kappa inh: qHTS for Inhibitors of Polymerase Kappa; 400,000 compounds, 0.53% hits; DNA polymerase kappa (Homo sapiens), Q9UBT6; purified Pol kappa, fluorescent DNA synthesis assay, 10 min; Potency, µM (titrated, usually from 107 µM), for inactives: at the top dose activity, negative = inhibition, usual class: inhibitors; also: % is scaled to controls: 0 for no effect and ±100 for the full control effect
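Kinetic fluorescence readout at 0 and 10 min followed reaction start with substrate at 50 nM final. Beforehand, enzyme (10 nM Pol kappa) stood 15 min with compound at room temperature; buffer-only wells were negative controls.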
Pol beta inh: qHTS Assay for Inhibitors of DNA Polymerase Beta. 340,000 compounds, 1.3% hits. Pol beta primer extension/strand displacement, fluorescence kinetic. AID 485314, 2010. Potency, µM (series often up to 114 µM), for the others: at the top dose activity change, negative = inhibition, actives largely listed as inhibitors; also: % is scaled to controls: 0 for no effect and ±100 for the full control effect
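Kinetic readout of DNA synthesis with strand displacement by Pol beta. Compound and 10 nM enzyme sit 15 min at room temperature; 50 nM substrate starts the reaction, read immediately and at 10 min.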
Pol iota inh: qHTS for Inhibitors of Polymerase Iota | DNA polymerase iota (Homo sapiens), Q9UNA4 | Pol iota fluorescent replication assay, 10 min | Potency, µM (highest dose often 115 µM), for the others: at the top dose activity, negative = inhibition, most hits filed as inhibitors | 390,000 compounds, 1% hits | AID 588590, 2011
Target sequence (Q9UNA4 whole entry, looked up): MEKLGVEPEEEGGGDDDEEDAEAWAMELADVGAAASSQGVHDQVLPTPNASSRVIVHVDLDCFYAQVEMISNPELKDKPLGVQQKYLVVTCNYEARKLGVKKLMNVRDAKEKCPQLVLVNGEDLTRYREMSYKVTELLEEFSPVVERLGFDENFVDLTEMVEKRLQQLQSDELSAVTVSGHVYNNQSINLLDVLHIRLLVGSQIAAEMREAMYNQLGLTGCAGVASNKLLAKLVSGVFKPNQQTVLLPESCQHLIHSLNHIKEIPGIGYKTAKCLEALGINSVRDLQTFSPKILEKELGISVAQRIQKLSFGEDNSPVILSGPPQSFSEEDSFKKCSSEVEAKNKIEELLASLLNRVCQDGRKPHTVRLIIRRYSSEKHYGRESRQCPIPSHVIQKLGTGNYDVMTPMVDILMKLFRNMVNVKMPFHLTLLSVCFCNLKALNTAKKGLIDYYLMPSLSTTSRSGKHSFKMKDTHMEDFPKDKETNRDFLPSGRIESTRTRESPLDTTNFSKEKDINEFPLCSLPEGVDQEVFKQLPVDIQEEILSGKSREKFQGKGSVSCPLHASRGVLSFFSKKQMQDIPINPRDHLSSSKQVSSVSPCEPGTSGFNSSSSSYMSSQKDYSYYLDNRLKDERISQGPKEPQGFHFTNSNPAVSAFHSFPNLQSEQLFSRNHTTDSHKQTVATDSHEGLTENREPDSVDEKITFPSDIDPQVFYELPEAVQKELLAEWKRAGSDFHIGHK
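Pol iota at 10 nM preincubated 15 min with compounds at room temperature; reaction started with fluorescent substrate, 50 nM final. Fluorescence read kinetically at 0 and 10 min; buffer-only wells as negative control.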
FEN1 inh: qHTS Assay for the Inhibitors of Human Flap endonuclease 1 (FEN1); P39748; Recombinant FEN1 flap cleavage, fluorescence, 15 min; Potency, µM (doses to about 114 µM), without a hit: at the highest dose activity change, negative = inhibition, usual class: inhibitors; 390,000 compounds, 0.35% hits; AID 588795, 2011; also: % is scaled to controls: 0 for no effect and ±100 for the full control effect; nearly all actives have a fitted effect of over 65% in size
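Quantitative HTS format: each compound was titrated, incubated with 10 nM nuclease for 15 min at room temperature, then challenged with flap substrate at 50 nM final. Signal change over 15 min gave concentration–effect curves.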
POLH inh: qHTS for Inhibitors of Polymerase Eta; recombinant Pol eta, fluorescent DNA replication assay; AID 588591, 2011; Potency, µM (titrated, usually from 114 µM), inactives show at the top dose activity change, negative = inhibition, most hits filed as inhibitors; 390,000 compounds, 1.2% hits; also: % is scaled to controls: 0 for no effect and ±100 for the full control effect
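Pol eta (10 nM) was preincubated with compounds for 15 min at room temperature, after which fluorescent replication substrate (50 nM final) was added to start the reaction. Fluorescence was read kinetically at 0 and 10 min.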
WRN helicase inh: qHTS for Inhibitors of WRN Helicase. Bifunctional 3'-5' exonuclease/ATP-dependent helicase WRN (Homo sapiens), Q14191. WRN helicase unwinding, fluorescent forked duplex, kinetic. Potency, µM (series often up to 114 µM), for inactives: at the top dose activity change, negative = inhibition, most hits filed as inhibitors. 360,000 compounds, 0.46% hits. AID 651768, 2012; also: % is scaled to controls: 0 for no effect and ±100 for the full control effect; nearly all actives have a fitted effect of over 55% in size
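WRN at 20 nM final preincubated with compound 15 min at room temperature; reaction started with 100 nM fluorophore/quencher forked duplex oligonucleotide and 2 mM ATP final. Unwinding followed kinetically by red fluorescence (ex 525, em 598 nm).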
Starred values were filed as active, the others as inactive; ? = inconclusive; nt = no result given; ! = not active in a repeat; [ ] = dose if it differs, or a comment. Calls follow the shape of the dose curve; as a rule, active = well fitted curve in the direction sought with a large enough effect; inconclusive = small, poorly fitted or top-dose-only effect, or another doubt; inactive = no such curve, though single readings can be large; an effect the other way counts as inactive or inconclusive. Potency is read from the fitted curve at half-maximal effect.

SMILES | Pol kappa inh | Pol beta inh | Pol iota inh | FEN1 inh | POLH inh | WRN helicase inh
Cc1cc(-c2nn3c(-c4ccccc4)nnc3s2)c2ccccc2n1 | 1.6% | ? | 79.4µM* | -11.8% | 6.0% | -11.2%[57.1 µM]
O=C(COc1ccccc1)Nc1ccccc1F | 3.8% | -3.3% | 19.9% | 4.5% | -6.7% | -25.9%
COCCCN(C(=O)c1cc(Cl)nc2ccccc12)c1c(N)n(Cc2ccccc2)c(=O)[nH]c1=O | -4.4% | nt | 17.3% | 0.0% | 3.4% | 3.2%
COC(CNC(=O)c1ccc2c3c(onc13)-c1ccccc1C2=O)OC | -31.8% | 0.0% | 17.8µM* | ? | ? | 50.1µM*
CCCOc1ccc(/C(O)=C2/C(=O)C(=O)N(CCCN3CCOCC3)C2c2ccncc2)cc1 (configuration not stated) | nt | 12.6µM* | nt | nt | nt | nt
CCCCc1ccc(-n2nc3ccc(NC(=O)c4cc5ccccc5o4)cc3n2)cc1 | 4.7% | 8.1% | -3.1% | -4.7% | -7.9% | nt
Cc1ccc(/C=C2\S/C(=N/S(=O)(=O)c3cccs3)NC2=O)cc1 | -34.2% | 1.8% | 39.8µM* | ? | 25.1µM* | 50.1µM*
Cc1ccc(C(=O)NN2C(=O)c3ccc(S(=O)(=O)c4ccc(C(=O)O)cc4)cc3C2=O)cc1 | -11.7% | ? | 86.8% | -0.6% | -17.7% | -20.9%
O=C1/C(=C\c2ccc(Br)o2)Cc2ccccc21 | -9.0% | 39.8µM* | ? | 8.6% | ? | -34.5%[57.1 µM]
CCn1c(C)nc2cc(C(=O)N/N=C/c3cccc(O)c3O)ccc21 | ? | ? | 25.1µM* | -9.2% | -22.6% | -15.3%[57.1 µM]
O=C(O)c1c2c(nc3ccc(F)cc13)CCC2 | -4.1% | -0.4% | 3.3% | -17.4% | -12.4% | -2.4%
O=C(CSc1nnc(-c2ccc(S(=O)(=O)N3CCCC3)cc2)o1)NCc1ccco1 | ? | 25.1µM* | 89.1µM* | 13.3% | ? | -25.9%
Cc1cc(=O)oc2cc(OCc3ccc(C(=O)N4CCN(c5ccccc5)CC4)cc3)ccc12 | -2.2% | 11.2µM* | 120.8% | -3.5% | 3.5% | -11.4%
CC(C)Oc1ccc2c(=O)c3cc(C(=O)O)ccc3oc2c1 | -8.8%[19.4 µM] | nt | nt | nt | nt | nt
O=c1cc(-c2ccccc2)nc2c(-c3ccccc3)c(C(F)(F)F)[nH]n12 | -11.7% | 79.4µM* | 20.4% | -6.0% | ? | -20.9%
CC(NC(=O)c1cnc2ccccc2n1)c1ccccc1 (configuration not stated) | -4.8% | 5.7% | 89.6% | -9.6% | -1.4% | -17.4%
CCCCCCCCCCCCCCCCOC[C@H](COP(=O)([O-])OCC[N+](C)(C)C)OC(=O)NC | -3.7%[19.4 µM] | nt | nt | nt | nt | nt
Cc1cccc(CSCCNC(=O)CN(c2ccccc2)S(=O)(=O)N(C)C)c1 | 6.3% | 2.1% | 10.9% | -6.4% | nt | nt
Cc1cccc(CSc2cn(CC(=O)N3CCCC3)c3ccccc23)c1 | -21.5% | ? | 4.1% | -17.8% | -13.0% | nt
COc1cc(/C=N/Nc2ccc(C(=O)O)cc2)ccc1O | 10.9%[60.1 µM] | 25.1µM* | ? | 8.7% | 22.4µM* | -13.2%[57.1 µM]
Cc1ccc2nc(-c3ccc(NC(=O)CSc4ccccc4)cc3)[nH]c2c1 | -4.3%[60.1 µM] | 22.4µM* | 35.5µM* | -5.0% | -11.2% | -7.3%[57.1 µM]
O=C(c1ccc(-n2cccc2)cc1)N1CCOCC1 | -0.4% | 11.7% | 11.8% | 4.6% | -11.5% | 1.2%
Cc1ccc(C)c(NC(=O)Cn2nnc(C(=O)NCc3ccccc3Cl)c2N)c1 | -11.1%[60.1 µM] | 35.5µM* | ? | 11.7% | -16.1% | nt
c1ccc2c(c1)nc1n2CCS1 | 89.1µM* | -6.4% | -4.4% | -1.8% | -16.1% | -12.7%
O=C(O)c1ccc2ncsc2c1 | -13.7% | 8.2% | 3.98µM* | -12.8% | -20.4% | ?
SMILES | Pol kappa inh | Pol beta inh | Pol iota inh | FEN1 inh | POLH inh | WRN helicase inh
COC(=O)c1cc2c(C)c(C)c3ccccn3c-2c1C(=O)OC | -2.7% | 16.1% | ? | 8.2% | ? | -17.3%
O=C(Nc1cccc(Cl)c1)OCCOC(=O)Nc1cccc(Cl)c1 | 2.8% | nt | -28.7% | -29.2% | -18.7% | -13.5%
O=C(N/N=C/c1ccccc1C(=O)O)c1ccc(COc2cccc3cccnc23)cc1 | ? | ? | ? | -14.4% | 39.8µM* | 2.4%[11.6 µM]
O=C(Nc1ccc(C2=NCCN2)cc1)c1ccc(C(=O)Nc2ccc(C3=NCCN3)cc2)c(Cl)c1 | ? | 0.891µM* | ? | 50.1µM* | -15.5% | ?
COc1cc(/C=C2\SC(=S)N(NC(=O)c3ccc(O)cc3)C2=O)ccc1O | ? | 12.6µM* | 50.1µM* | ? | ? | 28.2µM*
COc1ccccc1N1CCN(C(=O)CN2C(=O)COc3ccc(S(=O)(=O)N4CCOCC4)cc32)CC1 | -14.1% | 9.1% | 21.6% | 12.9% | -4.0% | nt
O=C1c2ccc(Oc3ccc([N+](=O)[O-])cc3)cc2C(=O)N1CCO | -2.5% | 34.0% | 174.2% | 0.8% | -17.6% | 5.9%
O=[N+]([O-])c1ccc(CS(=O)c2ccccc2)cc1 (configuration not stated) | -0.7% | nt | 8.6% | -1.9% | -1.3% | -2.9%
Fc1ccc(N2CCN(c3nc4ccccc4c4nc(-c5cccnc5)nn34)CC2)cc1 | 1.1% | -0.1% | 12.3% | 16.8% | -3.9% | nt
Cn1c(-c2ccc(N)cc2)nc2ccccc21 | -0.2% | 0.4% | 4.2% | -9.3% | -6.8% | -4.0%
COc1ccc2c(c1)C(c1ccccc1OC)CC(=O)O2 (configuration not stated) | 39.8µM* | nt | nt | nt | nt | nt
CC1=NN(c2ccccc2)C(=O)/C1=C\C=C\c1ccccc1 | -15.7% | ? | ? | ? | 79.4µM* | -14.4%[11.6 µM]
CCOc1ccc(N=Nc2c(=O)[nH]n3c(=O)c4c([nH]c23)CCCC4)cc1 | -12.4% | 50.1µM* | 19.6% | -6.6% | -18.1% | -31.1%
CN(C(=O)C=Cc1ccco1)c1ccccc1 | -5.7% | nt | 9.2% | -2.7% | -3.6% | ?
COc1ccc(C2Nc3ccccc3C(=O)N2c2ccc(F)cc2)cc1COc1ccc(NC(C)=O)cc1 (configuration not stated) | -0.5% | nt | 9.5% | 7.0% | nt | nt
CC(C)(C)c1ccc(/C=N/Nc2nncn2N)cc1 | -2.8% | -18.7% | 3.16µM* | -12.1% | -7.5% | 3.0%[11.6 µM]
CCc1ccc(NC(=O)CCc2nc3sc4c(c3c(=O)[nH]2)CCCC4)cc1 | ? | nt | ? | -0.2% | 44.7µM* | -3.8%[11.6 µM]
COC(=O)c1cc2occc2n1Cc1ccc(F)cc1Cl | 6.6% | 27.7% | 4.8% | -15.1% | -0.7% | nt
Cc1cc(NC(=O)c2cc(-c3ccco3)on2)n(-c2ccccc2)n1 | -27.1% | ? | 89.1µM* | -7.9% | -5.3% | -6.7%[11.6 µM]
